Reference: PubChem BioAssay (Tox21)
Inconclusive results are not listed. The source made the active and inactive calls. The call rests on the fitted dose curve; in most records, active means well fitted cell-killing curve with a large enough effect in the repeat runs; inconclusive means weak or mixed curves, or effect the other way; inactive means no such curve, though single readings can be large or run the other way.

experiment: qHTS assay to identify small molecule antagonists of the vitamin D receptor (VDR) signaling pathway - cell viability counter screen (AID 743225); conditions: VDR-bla HEK293T viability, CellTiter-Glo luminescence, 16 h; series mostly up to 61 µM; further: nearly all actives have a fitted effect of over 50% in size
Outline: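 Cells (VDR-UAS-bla HEK 293T) are plated, rested 4 h at 37C, dosed with compound and 3 nM final 1-alpha,25-dihydroxy vitamin D3, and incubated 16 h. Viability is taken from CellTiter-Glo luminescence in the reporter wells.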

Compound | outcome
Cc1ccc(NC=O)c(C)c1 | inactive
CCC(C)CCCC(C)(C)O (stereo unspecified) | inactive
CO[C@@H]1[C@@H](O[C@@H]2O[C@H](C)[C@@H](O[C@H]3C[C@@](C)(O)[C@@H](O)[C@H](C)O3)[C@H](N(C)C)[C@H]2O)[C@@H](CC=O)C[C@@H](C)[C@@H](O[C@@H]2CC[C@H](N(C)C)[C@@H](C)O2)/C=C/C=C/C[C@@H](C)OC(=O)C[C@H]1OC(C)=O | inactive
CC(=O)Nc1ccccc1O | inactive
CCCCOC(=O)C(C)Oc1ccc(Oc2ccc(C(F)(F)F)cn2)cc1 (stereo unspecified) | inactive
C=CC(O)CCCCC (stereo unspecified) | inactive
CC(=O)OCC(=O)[C@@]1(O)CC[C@H]2[C@@H]3CCC4=CC(=O)C=C[C@]4(C)[C@@]3(F)[C@@H](O)C[C@@]21C | inactive
O=C(O)CNc1ccccc1 | inactive
O=C(Nc1ccccc1)c1cc([N+](=O)[O-])ccc1Cl | inactive
C=CC(C)CCC=C(C)C (stereo unspecified) | inactive
CC1=C(C)C(=O)C(CCCCC#CCCCC#CCO)=C(C)C1=O | inactive
CCCCCCCCC(=O)OCC(C)OC(=O)CCCCCCCC (stereo unspecified) | inactive
Cc1cc(C)n(CO)n1 | inactive
OCCCO | inactive
CCCCOC(=O)CC#N | inactive
C[C@H](CN1CCCC1)C(=O)c1ccc(C(F)(F)F)cc1 | inactive
CC(C)Oc1ccccc1O | inactive
FC1(F)C(F)(F)C(F)(F)C2(F)C(F)(C1(F)F)C(F)(F)C(F)(F)C1(F)C(F)(F)C(F)(F)C(F)(F)C(F)(F)C12F (stereo unspecified) | inactive
CCCCCCCCCCCCSC#N | inactive
CNc1ccccc1 | inactive
CC(C)(C(=O)O)c1ccc(C(O)CCCN2CCC(C(O)(c3ccccc3)c3ccccc3)CC2)cc1 (stereo unspecified) | inactive
